This is a sample that favours compounds with a hit; in the whole collection about 4.4% have one here.
tim23-1 inh – inhibits growth of tim23-1 mutant yeast; S. cerevisiae tim23-1 growth, BacTiter-Glo luminescence, 24 h; actives 1.3% (n = 330,000); AID 463212; inhibition, % at 20 µM;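 active = growth inhibition of the mutant yeast at or above 50%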;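 also: temperature-sensitive mutant grown at 25 °C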
TIM10 inh – inhibits growth of TIM10 yeast strain. S. cerevisiae TIM10 strain growth, BacTiter-Glo luminescence, 24 h. inhibition, % at 10 µM. actives 1.4% (n = 330,000). AID 463195;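 active = inhibition of 40% or more at the single tested concentration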;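 also: wild-type TIM10 isogenic control strain grown at permissive 25 °C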
PfHsp90 yeast 2 – inhibits growth of yeast expressing Plasmodium falciparum Hsp90. S. cerevisiae expressing PfHsp90, BacTiter-Glo ATP, 48 h; yeast lacking PDR1 and PDR3 efflux regulators. inhibition, % at 9.4 µM. actives 0.32% (n = 310,000). AID 504621;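 active = every replicate shows inhibition above about 80%, whatever the replicate mean, limit read from the data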
tim10-1 inh – tim10-1 yeast growth inhibition; S. cerevisiae tim10-1 ts strain growth, BacTiter-Glo, 24 h; inhibition, % at 20 µM; actives 2.2% (n = 330,000); AID 463190;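 active = inhibition of at least 40%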;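 also: mutant grown at 25 °C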
SKKanGAS inh – inhibitors of SKKanGAS S. pyogenes growth in kanamycin (SK-promoter or general growth effect) | AID 1662 | inhibition, % at 7.5 µM | actives 1.3% (n = 300,000) | BacTiter-Glo, 6 h;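 active = mean replicate score, as percent of positive control median, at least 50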;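 also: strain carries kanamycin resistance gene driven by streptokinase promoter and grows in 40 µg/ml kanamycin; loss of luminescence reflects streptokinase promoter inhibition or plain growth inhibition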
tim10-1 conf – confirmation of tim10-1 mutant yeast growth inhibitors. inhibition, % at 20 µM. shares compounds with tim10-1 inh. actives 56% (n = 7,400). S. cerevisiae tim10-1 ts strain growth, BacTiter-Glo, 24 h. AID 463213;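 active = inhibition of yeast growth at or above a set limit in either of two repeat tests at 20 µM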;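 also: tim10-1 mutant grown at permissive 25 °C to find synthetic lethal compounds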
Numbers stand for hits.

Results for Cc1ccn2c(NC3CCCC3)c(-c3cccs3)nc2c1 ?
tim23-1 inh: inactive; TIM10 inh: inactive; PfHsp90 yeast 2: inactive; tim10-1 inh: 46; SKKanGAS inh: inactive; tim10-1 conf: 31

What do the screens show for `Cn1c(N2CCC(C(N)=O)CC2)nc2c1c(=O)n(Cc1ccc(Cl)cc1)c(=O)n2C`?
tim23-1 inh: inactive; TIM10 inh: inactive; PfHsp90 yeast 2: inactive; tim10-1 inh: inactive; SKKanGAS inh: inactive

How did NC(=O)c1cc(S(=O)(=O)NCCCc2ccccc2)cs1 do in these assays?
tim23-1 inh: inactive; TIM10 inh: inactive; PfHsp90 yeast 2: inactive; tim10-1 inh: inactive; SKKanGAS inh: inactive

What do the screens show for `COCCn1c(=S)[nH]c2sc3c(c2c1=O)CCC(C)C3` (stereo not drawn)?
tim23-1 inh: inactive; TIM10 inh: inactive; PfHsp90 yeast 2: inactive; tim10-1 inh: inactive; SKKanGAS inh: inactive

What do the screens show for `COc1cc(/C=C2\CC/C(=C\c3ccc(OCCO)c(OC)c3)C2=O)ccc1OCCO`?
tim23-1 inh: inactive; TIM10 inh: inactive; PfHsp90 yeast 2: inactive; tim10-1 inh: 49; SKKanGAS inh: inactive; tim10-1 conf: 40

What do the screens show for `CN1C(=O)C(O)(CC(=O)/C=C\c2ccc3c(c2)OCO3)c2ccccc21` (stereo not drawn)?
tim23-1 inh: inactive; TIM10 inh: inactive; PfHsp90 yeast 2: inactive; tim10-1 inh: 42; tim10-1 conf: inactive

Results for O=C(CCCCCN1C(=O)[C@@H]2Cc3ccccc3CN2C1=O)Nc1cccc(F)c1 ?
tim23-1 inh: inactive; TIM10 inh: inactive; PfHsp90 yeast 2: inactive; tim10-1 inh: 45; SKKanGAS inh: inactive; tim10-1 conf: inactive

What do the screens show for `Cc1sc(C(C2C(=O)CC(C)(C)CC2=O)C2C(=O)CC(C)(C)CC2=O)cc1[N+](=O)[O-]`?
tim23-1 inh: inactive; TIM10 inh: inactive; PfHsp90 yeast 2: inactive; tim10-1 inh: 44; SKKanGAS inh: inactive; tim10-1 conf: 41

Results for Cc1cc(C)cc(C(=O)OCC(=O)NC2CCCC2)c1 ?
tim23-1 inh: inactive; TIM10 inh: inactive; PfHsp90 yeast 2: inactive; tim10-1 inh: inactive; SKKanGAS inh: inactive

How did O=C(NCCCSc1ccccc1)c1cc(Br)ccc1O do in these assays?
tim23-1 inh: inactive; TIM10 inh: inactive; PfHsp90 yeast 2: 94; tim10-1 inh: 46; SKKanGAS inh: inactive; tim10-1 conf: inactive

How did CCOC(=O)c1c(-c2ccccc2)csc1NC(=O)CCN1C(=O)c2ccccc2C1=O do in these assays?
tim23-1 inh: inactive; TIM10 inh: inactive; PfHsp90 yeast 2: inactive; tim10-1 inh: inactive; SKKanGAS inh: inactive

How did O=C(Nc1ccc(Cl)c(Cl)c1)c1csc(-c2ccccc2)n1 do in these assays?
tim23-1 inh: inactive; TIM10 inh: inactive; PfHsp90 yeast 2: inactive; tim10-1 inh: inactive; SKKanGAS inh: inactive

Results for Cc1cccn2c(=O)c(C=O)c(N3CCN(c4ccc(F)cc4)CC3)nc12 ?
tim23-1 inh: inactive; TIM10 inh: inactive; PfHsp90 yeast 2: inactive; tim10-1 inh: 48.8; SKKanGAS inh: inactive; tim10-1 conf: 35.7

What do the screens show for `Cc1cccc(/C=N/n2c(COc3ccccc3)n[nH]c2=S)c1`?
tim23-1 inh: inactive; TIM10 inh: inactive; PfHsp90 yeast 2: inactive; tim10-1 inh: 42.6; SKKanGAS inh: inactive; tim10-1 conf: 37.2

What do the screens show for `Cc1cccc(Nc2nc(N)nc(-c3oc4ccccc4c3C)n2)c1`?
tim23-1 inh: inactive; TIM10 inh: inactive; PfHsp90 yeast 2: inactive; tim10-1 inh: 42; SKKanGAS inh: inactive; tim10-1 conf: inactive

How did COC(=O)c1cccc(-n2sc3ccccc3c2=O)c1 do in these assays?
tim23-1 inh: inactive; TIM10 inh: inactive; PfHsp90 yeast 2: inactive; tim10-1 inh: inactive

How did O=C(CSc1ncnc2sc3c(c12)CCCCC3)NCc1ccco1 do in these assays?
tim23-1 inh: inactive; TIM10 inh: inactive; PfHsp90 yeast 2: inactive; tim10-1 inh: 47; SKKanGAS inh: inactive; tim10-1 conf: 34

How did O=C(NC(=S)Nc1ccc(CN2CCCCC2)cc1)c1cc2ccccc2o1 do in these assays?
tim23-1 inh: inactive; TIM10 inh: inactive; PfHsp90 yeast 2: inactive; tim10-1 inh: inactive; SKKanGAS inh: inactive

Results for O=C(NC1CCN(CCc2c[nH]c3ccccc23)CC1)c1ccccc1 ?
tim23-1 inh: inactive; TIM10 inh: inactive; PfHsp90 yeast 2: inactive; tim10-1 inh: 43; SKKanGAS inh: inactive; tim10-1 conf: inactive

Results for Cc1cccc(C(=O)NCC(=O)OCC(=O)c2ccc(Cl)s2)c1 ?
tim23-1 inh: inactive; TIM10 inh: inactive; PfHsp90 yeast 2: inactive; tim10-1 inh: inactive; SKKanGAS inh: inactive

What do the screens show for `COc1ccc(C(=O)NNC(=O)c2ccc(F)c(S(=O)(=O)N3CCOCC3)c2)cc1`?
tim23-1 inh: inactive; TIM10 inh: inactive; tim10-1 inh: inactive

How did C[C@@H](NC(=O)/C(C#N)=C/c1ccc(O)c(O)c1)c1ccccc1 do in these assays?
tim23-1 inh: inactive; TIM10 inh: inactive; PfHsp90 yeast 2: inactive; tim10-1 inh: inactive

How did COc1ccc(-c2cc3nc4c(c(N5CCC6(CC5)OCCO6)n3n2)CCC4)cc1 do in these assays?
tim23-1 inh: inactive; TIM10 inh: inactive; PfHsp90 yeast 2: inactive; tim10-1 inh: 47; SKKanGAS inh: inactive; tim10-1 conf: 33

How did O=S(=O)(Nc1cc(Sc2ncn[nH]2)c(O)c2ccccc12)c1ccccc1 do in these assays?
tim23-1 inh: inactive; TIM10 inh: inactive; PfHsp90 yeast 2: inactive; tim10-1 inh: 50; tim10-1 conf: inactive

What do the screens show for `C=CCn1c(SCC(=O)Nc2ccc3c(c2)OCCO3)nc2cc(C(=O)O)ccc2c1=O`?
tim23-1 inh: inactive; TIM10 inh: inactive; PfHsp90 yeast 2: inactive; tim10-1 inh: inactive

What do the screens show for `CCCCOc1cccc(C(=O)N(Cc2ccccc2)C2CCS(=O)(=O)C2)c1` (stereo not drawn)?
tim23-1 inh: inactive; TIM10 inh: inactive; PfHsp90 yeast 2: inactive; tim10-1 inh: inactive; SKKanGAS inh: inactive

Results for CN(Cc1cnn(C)c1)Cc1nc(-c2ccc(Cl)cc2)no1 ?
tim23-1 inh: inactive; TIM10 inh: inactive; PfHsp90 yeast 2: inactive; tim10-1 inh: inactive; SKKanGAS inh: inactive

Results for Cc1ccc2cccc(OCCCOc3ccccc3F)c2n1 ?
tim23-1 inh: inactive; TIM10 inh: inactive; PfHsp90 yeast 2: inactive; tim10-1 inh: 43; SKKanGAS inh: inactive; tim10-1 conf: inactive

How did CN(C(=O)c1cccc(NC(=O)Cc2ccc(NC(=O)C3CCN(C(=O)C4CCC4)CC3)cc2)c1)C1CCC1 do in these assays?
PfHsp90 yeast 2: inactive

Results for Cc1ccc(SC2=C(Sc3ccc(C)cc3)C(=O)c3ccccc3C2=O)cc1 ?
tim23-1 inh: inactive; TIM10 inh: inactive; PfHsp90 yeast 2: inactive; tim10-1 inh: 42.8; SKKanGAS inh: inactive; tim10-1 conf: inactive

Results for COc1ccc(NC(=O)CSc2nnc(-c3ccncc3)o2)c([N+](=O)[O-])c1 ?
tim23-1 inh: inactive; TIM10 inh: inactive; PfHsp90 yeast 2: inactive; tim10-1 inh: inactive; SKKanGAS inh: inactive

How did Cc1c(C(=O)N2C[C@@H](C)O[C@@H](C)C2)oc2c(F)cccc12 do in these assays?
tim23-1 inh: inactive; TIM10 inh: inactive; PfHsp90 yeast 2: inactive; tim10-1 inh: inactive; SKKanGAS inh: inactive

Results for CCNC(=S)N/N=C(\C)c1cccc([N+](=O)[O-])c1 ?
tim23-1 inh: inactive; TIM10 inh: inactive; PfHsp90 yeast 2: inactive; tim10-1 inh: 44.3; SKKanGAS inh: inactive; tim10-1 conf: inactive

Source: PubChem BioAssay
